From ChEMBL document CHEMBL4513216, “Probing the Open Global Health Chemical Diversity Library for Multistage-Active Starting Points for Next-Generation Antimalarials” (ACS Infect Dis, 2020)
The campaign covered roughly 69,000 compounds. About 8,600 (12%) showed an effect of 50% or more. This is one part of a sample in which strong results are shown more often than they occur.

Tested on: Plasmodium berghei
Assay: Screen against P. berghei liver stage (PbLuc), transformed with Luciferase, at 10uM
Type: functional, HepG2
Details: tested at 10 uM

Compound	INHIBITION
Cn1nnnc1SCC1COc2ccccc2O1 (stereo unspecified)	35.2%
COc1ccc(-c2nnc(C(C)N3CCC4(CC3)OCCO4)o2)cc1 (stereo unspecified)	69.3%
c1ccc(Cc2noc(-c3ccc(NCC4CCCOC4)nc3)n2)cc1 (stereo unspecified)	18.8%
Cc1cccc2sc(NC(=O)CN3CCC(C)CC3)nc12	14.1%
CCSCCNC(=O)c1ccc(S(=O)(=O)N2C[C@H]3C[C@@H]2CN3)cc1	9.91%
COc1cccc(OC)c1-c1ccnc2cc(CC(=O)NC3CC3)nn12	39.7%
CS(=O)(=O)NCCn1ccc(-c2cccs2)n1	22.5%
COCCc1noc(CN2CCCC(Cn3cncn3)C2)n1 (stereo unspecified)	-0.96%
COCC(=O)N1CCC(c2cc(-c3ccc(N)nc3)cc(C)n2)CC1	7.19%
Cn1ccnc1CN1CCCC1Cn1cccn1 (stereo unspecified)	-14%
CCc1oc(C(=O)NC(C)c2ncn[nH]2)cc1CN1CCCC1 (stereo unspecified)	7.24%
COc1cc(C(=O)NS(=O)(=O)c2cncc(Br)c2)cc(Cl)c1OC	5.23%
Cc1cc(CNc2ccc(-c3nc(C4CC4)no3)cn2)no1	-28.3%
CCNC(=O)CNC(=O)Nc1c(F)cc(F)cc1-c1ccccc1	7.77%
COC(=O)CNC(=O)c1ccn(-c2ccc(Cl)c(Cl)c2)n1	51.6%
COCc1ncn2c1CN(C(=O)c1ccc3ccccc3n1)CC2	-6.3%
O=C(c1cc2c(s1)CCOC2)N1CCCCC1Cn1cccn1 (stereo unspecified)	-5.07%
Cc1c(C(=O)NCC(C)C)nnn1-c1cccc2c1CCN(CCO)C2	45.7%
COCCCN1CC2(CCN(C(=O)Cc3csc(C)n3)CC2)CC1=O	-44.8%
O=C1NC2(CCN(Cc3ccsc3)CC2)CC1c1ccncc1 (stereo unspecified)	12.6%
COc1c(C2CCCN2C(=O)c2ccco2)c(C)nn1C (stereo unspecified)	7.18%
CC(C)N1CCC(C(=O)N2CCCN(c3ccccc3)CC2)CC1	33.9%

Compound	INHIBITION
O=C(Cc1cc(-c2ccc3c(c2)OCO3)on1)NC1CCCC1	14.6%
Cn1cc(CN2CCCC3(CCN(C(=O)c4cnccn4)C3)C2)cn1 (stereo unspecified)	49.7%
CCCOc1ccc(C2SCC(=O)Nc3c2c(=O)[nH]n3C(C)C)cc1 (stereo unspecified)	15.1%
O=S1(=O)COCCN1Cc1ccc(F)c(C(F)(F)F)c1	19.4%
Cc1ccsc1C(=O)N1CCCC(c2[nH]ncc2S(C)(=O)=O)C1 (stereo unspecified)	17.4%
CC(C)NC(=O)Cn1cc(-c2ccccc2)cn1	-16.7%
O=S(=O)(CCCNC1CCc2ncnn2C1)c1ccccc1 (stereo unspecified)	31.3%
O=C(c1cccnc1)N1CCn2nnc(COc3ccccn3)c2C1	41.6%
Cc1cc(NC(=O)CNC2CCc3ncnn3C2)no1 (stereo unspecified)	17.4%
Cc1ccc(-c2nc(CN3CCC(C(=O)N(C)C)CC3)cs2)o1	39.5%
Cc1nc(CCN)cc(N2CCC(O)(c3ccc(Cl)cc3)CC2)n1	80.8%
Cc1ccc(N2CCC3(CC2)CC(OCC(=O)N(C)C)CO3)nn1 (stereo unspecified)	29%
COC(=O)CN1CCCN(C(=O)CCOc2cccc(C)c2C)CC1	29.7%
CCOc1c(OC)cc(C=Cc2ncc(C(=O)NC)s2)cc1OC	52.6%
CCN(Cc1c(C)nn(CC)c1C)S(=O)(=O)c1cnn(C)c1C	38.3%
CC1N(C)C(=O)COC12CCN(Cc1ccsc1)CC2 (stereo unspecified)	63%
O=C(NCCO)NC(c1ccccc1)c1ccc2c(c1)CCCO2 (stereo unspecified)	22.6%
CN(C)C(=O)CC1CC2(CCN(CC3CC3)CC2)c2cc(F)ccc21 (stereo unspecified)	35.3%
Cc1nc(CN2CCCN(C(=O)COCC3CC3)CC2)cs1	43.2%
CC1CCN(CC2CCCN(C(=O)Nc3ccccn3)C2)CC1 (stereo unspecified)	55%
Cc1ncc(CN)c(-c2cn(C)c3ccccc23)n1	9.05%
CS(=O)(=O)N1CCC2(CC1)NCCn1c(-c3ccccc3)cnc12	-0.554%

Compound	INHIBITION
Cc1ccc(NCc2cn3c(n2)CN(Cc2ccc(C)o2)CC3)nn1	29.8%
CN(C)CCN1CCOC2(CCN(c3nccs3)CC2)c2ccccc21	58.5%
Cc1cc(C(F)(F)F)nc(CNC(=O)C2CCCCCN2C)n1 (stereo unspecified)	54.5%
Cc1cc(NC(=O)NCC2CCN(C(C)C)C2)no1 (stereo unspecified)	-25.8%
COc1ccc(OCCNC(=O)N2CCS(=O)(=O)CC2)cc1	-16.35%
Cc1cc(C(=O)N2CCCC(n3ccnc3)C2)c(C)n1C1CC1 (stereo unspecified)	27.4%
COc1ccccc1CC(=O)N1CCC(OCc2cccnc2)CC1	-37.2%
Cc1noc([C@@H]2CCO[C@@H]3CCN(Cc4ccc(C)s4)C[C@@H]32)n1	53.2%
N#Cc1cccc(CNCCNC(=O)Cc2cccc(F)c2)c1	29.2%
CN(C)CCN1C(=O)CCC12CCCN(C(=O)N(C)C)CC2 (stereo unspecified)	9.97%
Cc1nccn1-c1ccc(C(C)Nc2cnn(C)c(=O)c2Cl)cc1 (stereo unspecified)	52.6%
O=C(O)[C@@H]1CN(C2CCOCC2)C[C@H]1C1CC1	25.1%
CCOCCC(=O)N1CCN(CC(C)O)CC1 (stereo unspecified)	29.4%
CC(=O)N1CC(Cc2nccc3ccn(C)c23)C1	47.2%
CN(Cc1noc(C2CC2)n1)C1CCN(Cc2ncc[nH]2)C1 (stereo unspecified)	3.1%
O=C(c1cocn1)N1C[C@@H]2CN(CC3CC3)CCO[C@@H]2C1	6.83%
CC1CCN(C(=O)c2cnn3c(-c4ccco4)ccnc23)CC1	-82.6%
O=C(CCc1ccccc1Cl)NS(=O)(=O)c1ccc2c(c1)OCCO2	-19.265%
CCCC(=O)N1CC[C@@H]2[C@H](CC1)N(Cc1cccnc1)CCS2(=O)=O	-1.53%
CCN1CCC2(COCc3cnc(NCC4CC4)nc32)C1 (stereo unspecified)	13.5%
CC(C)c1ncc(-c2cc(C3CCC3)nc(N)c2C#N)cn1	62.6%
CCC(CO)n1cnc2scc(C)c2c1=O (stereo unspecified)	1.19%

Compound	INHIBITION
O=C(c1sccc1C1CC1)N1CCN(CC(F)(F)F)CC1	27.6%
N#Cc1ccc(CN2CCN(c3cncc(Cl)n3)CC2=O)cc1	-5.33%
CC(C)[C@@H]1CN(C(=O)CCn2ccccc2=O)C[C@H]1NS(C)(=O)=O	8.53%
CS(=O)(=O)NCc1cnc2n1CCN(Cc1ccoc1)CC2	33%
Fc1ccccc1Sc1ccccc1CNC1=NCCN1	75.7%
CCNC(=O)[C@@H]1C[C@H](N)CN1Cc1ccc(-c2ccccc2C#N)o1	47.1%
O=C(O)c1ccnc(-c2ccnc(NCCc3ccc(F)cc3)n2)c1	8.74%
N#Cc1ccc(N2CCN(c3ccc4nncn4n3)CC2)nc1	-23.4%
Cc1cc(C2CCC2)nc(NCC(C)(C)CO)n1	-7.53%
O[C@@H]1CCN(CC2CCOC2)[C@H]1Cc1cccnc1 (stereo partly specified)	23.1%
CC(Cc1cccnc1)Nc1ncnc2cccc(F)c12 (stereo unspecified)	-3.43%
CN(C)[C@@H]1CCN(C(=O)NC2CCCC2)[C@H]1Cc1cnn(C)c1	21%
CCSCc1ccnc(NC(=O)C2CCCO2)c1 (stereo unspecified)	-4.26%
CN1CCN(c2cc(CNC(=O)Cn3cccn3)ccn2)CC1	37.8%
CC(=O)N1CCC(c2nccnc2Oc2ccccc2)CC1	39.2%
CCOc1cccc(CCNC(=O)Cc2ccn[nH]2)n1	61.8%
COc1cc(CNc2cnn(C(C)(C)C)c(=O)c2Cl)ccn1	70.6%
CN(CC(=O)NC1CC1)S(=O)(=O)c1ccc(F)cc1Cl	-26.8%
CNC(=O)c1cccc(NC(=O)CN2CCCN(S(C)(=O)=O)CC2)c1	-7.27%
CCOCCCC(=O)Nc1cccnc1-n1ccnc1C	7.92%
CCCc1nc(N2CCSCC2)c2c(n1)c(C)nn2CC	-3.47%
Cc1nc2n(n1)CC(NCc1cc(Cl)c3c(c1)OCCO3)CC2 (stereo unspecified)	13.6%

Compound	INHIBITION
Cn1ccc(C(=O)N2CCN(c3ncccn3)CC2)cc1=O	31.3%
Cc1nccn1CCN(C)c1nc(-c2cccnc2)nc2c1CCNC2	-1.25%
c1cnn(CC2CN(c3ncnc4ccsc34)CCO2)c1 (stereo unspecified)	62.4%
COc1ccc(CNc2c(C)nn(C(C)C)c2C)cc1	69.3%
CCNC(c1ccc(C(C)C)cc1)c1cccnc1 (stereo unspecified)	8.64%
Cn1nc2c(cc1=O)CN(c1ncnc3ccsc13)CC2	34.6%
CCCn1nnnc1COC(=O)C1COc2ccc(Cl)cc2C1 (stereo unspecified)	32.3%
CC(C)N1CCc2ncn(C)c2C1C(=O)NCCN1CCCC1 (stereo unspecified)	67.4%
CN(Cc1cccc(F)c1)C(=O)c1cc2c([nH]c1=O)CCCC2=O	8.535%
CC(C)c1cc(N2CC[C@H](F)C2)n2nccc2n1	65.7%
Cc1cnc(N2CCC3(CC2)CC3CN(C)Cc2cccnc2)nc1 (stereo unspecified)	71.6%
Cc1ccc(N2CCCN(C(=O)C3CCCO3)CC2)nn1 (stereo unspecified)	-72.5%
Cc1cccc(C2(O)CCN(Cc3ccccc3N3CCCC3)CC2)c1	61%
Cn1cc(C(=O)NCc2cn3c(n2)CN(CC2CCOC2)CC3)cn1 (stereo unspecified)	-11.6%
O=C(NCCOc1ncc(Cl)cc1Cl)c1cccnc1	19.4%
CS(=O)(=O)N1CCc2ccc(=O)n(CCN3CCCC3)c2CC1	46.4%
COc1cc(C)ccc1OCc1nc(C(=O)N2CCC(C)CC2)co1	5.33%
O=S(=O)(c1ccccc1)N1C2CCC(O)(CC2)C1CN1CCOCC1 (stereo unspecified)	23.7%
